# Data taken from paper PMC7862700, “An all-to-all approach to the identification of sequence-specific readers for epigenetic DNA modifications on cytosine”.
# Legend:
# Experiment in all cases: DAPPL (digital affinity profiling via proximity ligation, sequencing); 10 mM Tris-HCl pH 7.5, 50 mM NaCl, 1 mM DTT, 4% glycerol, room temperature, 30 min; GST-TFs on glutathione beads, 16-mer random dsDNA library, 0.1% formaldehyde crosslink after washing; high values mean tight binding
# FLI1 = molecular target: T1, FLI1 (Homo sapiens, UniProt Q01543 1-452); details: protein: recombinant; tags: N-terminal GST; dsDNA, one strand shown
# T1 sequence: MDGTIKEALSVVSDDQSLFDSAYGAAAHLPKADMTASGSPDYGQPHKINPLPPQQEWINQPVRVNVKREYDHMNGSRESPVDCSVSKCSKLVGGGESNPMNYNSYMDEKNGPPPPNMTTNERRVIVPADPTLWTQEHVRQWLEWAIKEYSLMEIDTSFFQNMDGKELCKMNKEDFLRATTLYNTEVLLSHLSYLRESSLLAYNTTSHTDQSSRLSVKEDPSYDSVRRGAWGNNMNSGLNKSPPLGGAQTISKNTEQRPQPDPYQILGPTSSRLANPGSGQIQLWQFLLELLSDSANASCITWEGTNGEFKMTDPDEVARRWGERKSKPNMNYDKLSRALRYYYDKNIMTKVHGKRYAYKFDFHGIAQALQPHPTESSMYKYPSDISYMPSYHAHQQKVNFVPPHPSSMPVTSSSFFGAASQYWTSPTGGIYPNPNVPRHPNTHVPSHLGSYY
# In short: (§1)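 Pools of DNA-barcoded human transcription factors, expressed in yeast as GST fusions on glutathione beads and combined with a tag-only sample, were incubated with 200 nmole of a 16-mer random double-stranded DNA library. Incubation took 30 min at room temperature in Tris/NaCl/DTT/glycerol buffer and was followed by washing, 0.1% formaldehyde crosslinking, proximity ligation (BsaI/T4 ligase, 1 h, 37 °C), PCR amplification and sequencing on an Illumina NextSeq500. Binding signal is the ratio of a hexamer's read frequency for a factor to its frequency for the tag-only sample.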
# ELK1 = molecular target: T2, ELK1 (Homo sapiens, UniProt P19419 1-428); details: protein: recombinant; tags: N-terminal GST; dsDNA, one strand shown
# T2 sequence: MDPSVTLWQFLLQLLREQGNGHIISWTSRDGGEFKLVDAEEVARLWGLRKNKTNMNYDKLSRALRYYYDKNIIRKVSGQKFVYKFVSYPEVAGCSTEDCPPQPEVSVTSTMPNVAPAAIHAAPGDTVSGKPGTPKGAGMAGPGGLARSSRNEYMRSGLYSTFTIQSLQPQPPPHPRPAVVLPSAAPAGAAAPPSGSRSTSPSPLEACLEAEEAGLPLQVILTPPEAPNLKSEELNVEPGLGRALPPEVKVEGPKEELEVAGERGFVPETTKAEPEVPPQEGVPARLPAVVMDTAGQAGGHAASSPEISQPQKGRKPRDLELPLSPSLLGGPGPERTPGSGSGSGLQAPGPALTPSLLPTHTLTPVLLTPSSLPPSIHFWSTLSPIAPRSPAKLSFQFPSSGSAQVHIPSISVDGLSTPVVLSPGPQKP
# In short: as §1
# GABPA = molecular target: T3, GABPA (Homo sapiens, UniProt Q06546 1-454); details: protein: recombinant; tags: N-terminal GST; dsDNA, one strand shown
# T3 sequence: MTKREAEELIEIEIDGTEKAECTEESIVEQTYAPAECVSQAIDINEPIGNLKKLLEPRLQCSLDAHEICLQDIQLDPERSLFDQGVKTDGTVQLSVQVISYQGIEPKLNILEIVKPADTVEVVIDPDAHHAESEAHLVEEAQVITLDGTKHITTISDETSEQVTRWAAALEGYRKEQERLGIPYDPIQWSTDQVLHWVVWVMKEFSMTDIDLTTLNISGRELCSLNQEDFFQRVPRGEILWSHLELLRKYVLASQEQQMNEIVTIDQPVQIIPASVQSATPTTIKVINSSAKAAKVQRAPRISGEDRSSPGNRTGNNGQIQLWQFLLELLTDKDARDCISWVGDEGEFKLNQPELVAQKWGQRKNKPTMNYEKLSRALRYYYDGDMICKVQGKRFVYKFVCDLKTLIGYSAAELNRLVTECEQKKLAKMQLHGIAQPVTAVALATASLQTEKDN
# In short: as §1
# ERG = molecular target: T4, ERG (Homo sapiens, UniProt P11308 1-479); details: protein: recombinant; tags: N-terminal GST; dsDNA, one strand shown
# T4 sequence: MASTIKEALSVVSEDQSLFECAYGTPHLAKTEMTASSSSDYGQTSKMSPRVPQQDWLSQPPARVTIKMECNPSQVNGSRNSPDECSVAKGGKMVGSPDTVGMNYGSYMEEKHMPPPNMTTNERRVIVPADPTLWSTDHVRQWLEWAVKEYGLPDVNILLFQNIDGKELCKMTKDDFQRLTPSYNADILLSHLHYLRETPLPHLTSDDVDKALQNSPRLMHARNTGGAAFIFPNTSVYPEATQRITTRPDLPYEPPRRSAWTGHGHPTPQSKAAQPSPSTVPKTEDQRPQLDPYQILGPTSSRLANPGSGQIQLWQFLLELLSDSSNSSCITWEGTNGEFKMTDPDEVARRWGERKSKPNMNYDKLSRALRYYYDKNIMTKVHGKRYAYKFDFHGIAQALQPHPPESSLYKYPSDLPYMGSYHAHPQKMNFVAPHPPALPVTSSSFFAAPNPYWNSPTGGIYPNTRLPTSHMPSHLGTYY
# In short: as §1
# ELF1 = ELF1 (Homo sapiens, UniProt P32519 1-619); details: protein: recombinant; tags: N-terminal GST; dsDNA, one strand shown
# Sequence of ELF1 (P32519 whole entry): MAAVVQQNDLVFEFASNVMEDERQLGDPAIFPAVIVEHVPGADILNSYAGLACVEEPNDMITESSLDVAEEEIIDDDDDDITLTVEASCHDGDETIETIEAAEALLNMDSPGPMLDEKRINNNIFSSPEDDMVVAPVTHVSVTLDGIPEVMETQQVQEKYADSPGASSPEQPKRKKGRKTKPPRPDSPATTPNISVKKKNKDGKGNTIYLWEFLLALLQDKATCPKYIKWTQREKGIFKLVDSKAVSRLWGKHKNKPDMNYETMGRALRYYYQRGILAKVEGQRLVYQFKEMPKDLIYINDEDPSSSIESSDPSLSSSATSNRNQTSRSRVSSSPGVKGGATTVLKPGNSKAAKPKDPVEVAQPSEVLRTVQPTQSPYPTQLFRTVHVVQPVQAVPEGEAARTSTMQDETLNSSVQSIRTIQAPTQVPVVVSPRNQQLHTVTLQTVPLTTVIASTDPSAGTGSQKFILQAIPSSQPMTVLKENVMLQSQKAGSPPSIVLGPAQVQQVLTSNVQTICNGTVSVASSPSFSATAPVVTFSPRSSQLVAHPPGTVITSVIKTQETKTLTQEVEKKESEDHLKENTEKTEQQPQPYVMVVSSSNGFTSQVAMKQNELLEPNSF
# In short: as §1
# EHF = molecular target: T5, EHF (Homo sapiens, UniProt Q9NZC4 1-300); details: protein: recombinant; tags: N-terminal GST; dsDNA, one strand shown
# T5 sequence: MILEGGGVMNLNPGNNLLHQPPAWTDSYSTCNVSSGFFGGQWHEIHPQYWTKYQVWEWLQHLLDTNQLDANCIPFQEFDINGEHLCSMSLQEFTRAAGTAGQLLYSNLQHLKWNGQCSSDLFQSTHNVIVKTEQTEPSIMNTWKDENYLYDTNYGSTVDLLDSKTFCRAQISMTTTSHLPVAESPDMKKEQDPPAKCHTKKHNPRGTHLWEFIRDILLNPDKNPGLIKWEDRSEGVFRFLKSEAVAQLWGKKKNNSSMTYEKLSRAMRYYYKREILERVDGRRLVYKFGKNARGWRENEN
# In short: as §1
# SPI1 = SPI1 (Homo sapiens, UniProt P17947 1-270); details: protein: recombinant; tags: N-terminal GST; dsDNA, one strand shown
# In short: as §1
# SPIB = SPIB (Homo sapiens, UniProt Q01892 1-262); details: protein: recombinant; tags: N-terminal GST; dsDNA, one strand shown
# Sequence of SPIB (Q01892 whole entry): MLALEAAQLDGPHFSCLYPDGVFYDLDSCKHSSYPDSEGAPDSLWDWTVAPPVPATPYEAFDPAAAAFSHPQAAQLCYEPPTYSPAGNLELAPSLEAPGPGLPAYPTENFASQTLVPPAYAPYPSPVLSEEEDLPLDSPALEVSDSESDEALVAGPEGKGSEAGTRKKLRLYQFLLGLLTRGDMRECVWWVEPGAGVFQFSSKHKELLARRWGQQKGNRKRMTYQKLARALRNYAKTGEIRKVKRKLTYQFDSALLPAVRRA
# In short: as §1
# FEV = molecular target: T6, FEV (Homo sapiens, UniProt Q99581 1-238); details: protein: recombinant; tags: N-terminal GST; dsDNA, one strand shown
# T6 sequence: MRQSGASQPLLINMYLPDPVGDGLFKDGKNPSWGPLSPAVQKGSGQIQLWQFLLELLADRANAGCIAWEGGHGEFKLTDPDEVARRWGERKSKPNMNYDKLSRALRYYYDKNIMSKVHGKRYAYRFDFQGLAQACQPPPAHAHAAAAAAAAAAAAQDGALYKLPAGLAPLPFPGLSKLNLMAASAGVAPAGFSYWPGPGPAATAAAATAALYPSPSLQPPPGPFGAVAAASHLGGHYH
# In short: as §1
# ETV5 = ETV5 (Homo sapiens, UniProt P41161 1-510); details: protein: recombinant; tags: N-terminal GST; dsDNA, one strand shown
# Sequence of ETV5 (P41161 whole entry): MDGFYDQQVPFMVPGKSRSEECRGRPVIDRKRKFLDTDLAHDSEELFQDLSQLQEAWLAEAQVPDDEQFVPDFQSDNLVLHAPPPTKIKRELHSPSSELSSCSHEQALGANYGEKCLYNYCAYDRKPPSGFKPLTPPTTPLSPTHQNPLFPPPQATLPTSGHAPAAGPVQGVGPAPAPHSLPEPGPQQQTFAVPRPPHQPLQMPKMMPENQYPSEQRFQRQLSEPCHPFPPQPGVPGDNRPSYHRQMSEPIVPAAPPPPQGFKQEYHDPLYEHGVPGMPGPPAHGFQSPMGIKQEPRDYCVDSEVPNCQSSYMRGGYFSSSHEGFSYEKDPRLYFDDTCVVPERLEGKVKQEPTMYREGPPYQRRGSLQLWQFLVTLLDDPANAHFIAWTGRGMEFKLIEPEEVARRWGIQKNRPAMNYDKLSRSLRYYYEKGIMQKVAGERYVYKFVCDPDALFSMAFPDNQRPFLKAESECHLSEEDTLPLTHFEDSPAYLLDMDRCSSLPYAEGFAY
# In short: as §1
# HSF1 = HSF1 (Homo sapiens, UniProt Q00613 1-529); details: protein: recombinant; tags: N-terminal GST; chain copies: 3; dsDNA, one strand shown
# Sequence of HSF1 (Q00613 whole entry): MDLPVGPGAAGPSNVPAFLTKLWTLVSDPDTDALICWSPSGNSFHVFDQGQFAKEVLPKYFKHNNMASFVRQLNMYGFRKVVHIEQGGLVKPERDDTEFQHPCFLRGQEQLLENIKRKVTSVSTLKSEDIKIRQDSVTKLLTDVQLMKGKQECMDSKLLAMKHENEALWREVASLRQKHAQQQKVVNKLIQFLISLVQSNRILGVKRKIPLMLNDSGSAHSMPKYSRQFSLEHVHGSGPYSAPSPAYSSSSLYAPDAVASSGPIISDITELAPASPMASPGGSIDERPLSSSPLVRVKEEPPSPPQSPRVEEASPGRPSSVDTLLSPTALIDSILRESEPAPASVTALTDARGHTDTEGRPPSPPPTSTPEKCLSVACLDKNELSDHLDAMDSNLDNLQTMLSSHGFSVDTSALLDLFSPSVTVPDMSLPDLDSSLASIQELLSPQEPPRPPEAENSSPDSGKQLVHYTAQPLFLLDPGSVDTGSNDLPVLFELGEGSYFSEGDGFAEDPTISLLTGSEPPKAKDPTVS
# In short: as §1
# SPIC = molecular target: T7, SPIC (Homo sapiens, UniProt Q8N5J4 1-248); details: protein: recombinant; tags: N-terminal GST; dsDNA, one strand shown
# T7 sequence: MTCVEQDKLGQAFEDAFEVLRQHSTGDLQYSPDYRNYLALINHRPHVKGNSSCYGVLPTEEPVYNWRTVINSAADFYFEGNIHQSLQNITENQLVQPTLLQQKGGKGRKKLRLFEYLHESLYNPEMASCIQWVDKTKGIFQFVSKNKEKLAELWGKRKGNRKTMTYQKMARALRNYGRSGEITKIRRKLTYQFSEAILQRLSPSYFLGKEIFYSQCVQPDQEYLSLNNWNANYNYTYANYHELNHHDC
# In short: as §1
# ELF4 = ELF4 (Homo sapiens, UniProt Q99607 1-663); details: protein: recombinant; tags: N-terminal GST; dsDNA, one strand shown
# Sequence of ELF4 (Q99607 whole entry): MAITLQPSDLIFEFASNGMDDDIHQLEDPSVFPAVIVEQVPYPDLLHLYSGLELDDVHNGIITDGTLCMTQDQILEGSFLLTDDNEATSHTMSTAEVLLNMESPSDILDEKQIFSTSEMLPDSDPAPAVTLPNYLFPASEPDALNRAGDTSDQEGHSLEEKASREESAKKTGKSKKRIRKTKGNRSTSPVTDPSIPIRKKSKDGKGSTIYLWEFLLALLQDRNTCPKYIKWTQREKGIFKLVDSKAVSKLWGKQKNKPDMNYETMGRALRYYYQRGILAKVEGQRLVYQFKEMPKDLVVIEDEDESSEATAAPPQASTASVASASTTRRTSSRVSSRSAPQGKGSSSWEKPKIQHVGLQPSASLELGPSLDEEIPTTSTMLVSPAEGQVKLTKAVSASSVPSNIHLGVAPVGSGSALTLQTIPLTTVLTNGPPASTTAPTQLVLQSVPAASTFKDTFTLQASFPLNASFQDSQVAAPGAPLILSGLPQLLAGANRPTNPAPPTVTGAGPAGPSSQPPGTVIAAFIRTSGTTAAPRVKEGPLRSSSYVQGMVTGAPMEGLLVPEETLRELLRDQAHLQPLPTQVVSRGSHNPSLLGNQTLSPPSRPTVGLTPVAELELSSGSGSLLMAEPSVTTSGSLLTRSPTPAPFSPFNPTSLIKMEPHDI
# In short: as §1
# ELK4 = molecular target: T8, ELK4 (Homo sapiens, UniProt P28324-2 1-405); details: protein: recombinant; tags: N-terminal GST; dsDNA, one strand shown
# T8 sequence: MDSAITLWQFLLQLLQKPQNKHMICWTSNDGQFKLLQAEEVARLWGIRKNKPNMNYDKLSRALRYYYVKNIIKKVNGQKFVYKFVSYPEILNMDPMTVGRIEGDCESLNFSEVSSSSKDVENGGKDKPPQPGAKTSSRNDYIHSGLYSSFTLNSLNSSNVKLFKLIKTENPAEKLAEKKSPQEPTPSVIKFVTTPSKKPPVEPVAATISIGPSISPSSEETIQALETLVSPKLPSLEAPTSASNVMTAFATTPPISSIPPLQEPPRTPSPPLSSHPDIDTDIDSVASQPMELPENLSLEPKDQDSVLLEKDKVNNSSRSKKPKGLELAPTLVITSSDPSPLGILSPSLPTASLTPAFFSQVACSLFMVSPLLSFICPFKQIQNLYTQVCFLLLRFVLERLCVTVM
# In short: as §1
# ETV2 = molecular target: T9, ETV2 (Homo sapiens, UniProt O00321 1-342); details: protein: recombinant; tags: N-terminal GST; dsDNA, one strand shown
# T9 sequence: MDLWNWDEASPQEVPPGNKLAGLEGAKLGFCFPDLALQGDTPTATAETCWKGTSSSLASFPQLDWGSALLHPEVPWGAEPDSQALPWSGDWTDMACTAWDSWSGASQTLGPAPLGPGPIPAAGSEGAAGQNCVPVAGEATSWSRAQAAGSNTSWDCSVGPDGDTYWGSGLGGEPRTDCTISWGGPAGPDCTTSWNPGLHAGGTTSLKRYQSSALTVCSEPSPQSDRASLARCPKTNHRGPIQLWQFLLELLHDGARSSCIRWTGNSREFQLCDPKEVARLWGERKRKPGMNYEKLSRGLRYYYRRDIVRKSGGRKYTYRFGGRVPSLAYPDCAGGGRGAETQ
# In short: as §1
# ELF3 = molecular target: T10, ELF3 (Homo sapiens, UniProt P78545 1-371); details: protein: recombinant; tags: N-terminal GST; dsDNA, one strand shown
# T10 sequence: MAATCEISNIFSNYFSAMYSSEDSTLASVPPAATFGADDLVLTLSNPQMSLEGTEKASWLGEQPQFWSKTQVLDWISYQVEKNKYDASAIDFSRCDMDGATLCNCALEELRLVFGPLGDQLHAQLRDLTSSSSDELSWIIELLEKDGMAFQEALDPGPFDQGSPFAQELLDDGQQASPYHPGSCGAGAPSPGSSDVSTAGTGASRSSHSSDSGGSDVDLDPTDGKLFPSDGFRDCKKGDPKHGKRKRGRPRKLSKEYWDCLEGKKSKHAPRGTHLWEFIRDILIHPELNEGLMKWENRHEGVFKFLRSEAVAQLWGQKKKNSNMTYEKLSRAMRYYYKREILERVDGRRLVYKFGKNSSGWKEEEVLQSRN
# In short: as §1
# CRX = CRX (Homo sapiens, UniProt O43186 1-299); details: protein: recombinant; tags: N-terminal GST; dsDNA, one strand shown
# Sequence of CRX (O43186 whole entry): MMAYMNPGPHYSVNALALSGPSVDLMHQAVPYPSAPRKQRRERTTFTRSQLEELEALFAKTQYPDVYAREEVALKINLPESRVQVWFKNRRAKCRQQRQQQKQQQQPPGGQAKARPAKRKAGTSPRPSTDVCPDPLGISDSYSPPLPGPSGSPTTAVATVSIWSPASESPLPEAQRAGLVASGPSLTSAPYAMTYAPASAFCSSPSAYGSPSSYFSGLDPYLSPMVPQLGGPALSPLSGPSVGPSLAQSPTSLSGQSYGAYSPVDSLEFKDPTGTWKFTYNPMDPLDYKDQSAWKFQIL
# In short: as §1
# ETV1 = ETV1 (Homo sapiens, UniProt P50549 1-477); details: protein: recombinant; tags: N-terminal GST; dsDNA, one strand shown
# Sequence of ETV1 (P50549 whole entry): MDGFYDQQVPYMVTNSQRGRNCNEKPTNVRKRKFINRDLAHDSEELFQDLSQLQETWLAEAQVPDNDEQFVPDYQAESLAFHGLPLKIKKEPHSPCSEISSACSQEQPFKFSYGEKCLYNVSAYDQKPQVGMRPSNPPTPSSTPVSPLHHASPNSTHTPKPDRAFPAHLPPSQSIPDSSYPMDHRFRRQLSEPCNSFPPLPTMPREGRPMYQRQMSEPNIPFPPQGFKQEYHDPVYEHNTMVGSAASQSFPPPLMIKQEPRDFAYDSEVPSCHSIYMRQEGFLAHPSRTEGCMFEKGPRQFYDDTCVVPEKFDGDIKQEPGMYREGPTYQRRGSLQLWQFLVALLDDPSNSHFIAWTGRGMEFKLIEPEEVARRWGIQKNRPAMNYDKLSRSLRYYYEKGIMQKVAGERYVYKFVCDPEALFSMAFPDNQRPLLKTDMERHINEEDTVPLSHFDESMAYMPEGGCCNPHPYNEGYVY
# In short: as §1
sequence,measurement,setting,value
AATAGA,binding signal,FLI1,"1.06 fold enrichment (6-mer frequency, TF over GST control)"
same,binding signal,ELK1,"1.09 fold enrichment (6-mer frequency, TF over GST control)"
same,binding signal,GABPA,"1.11 fold enrichment (6-mer frequency, TF over GST control)"
same,binding signal,ERG,"1.12 fold enrichment (6-mer frequency, TF over GST control)"
same,binding signal,ELF1,"1.09 fold enrichment (6-mer frequency, TF over GST control)"
same,binding signal,EHF,"1.08 fold enrichment (6-mer frequency, TF over GST control)"
same,binding signal,SPI1,"1.08 fold enrichment (6-mer frequency, TF over GST control)"
same,binding signal,SPIB,"1.05 fold enrichment (6-mer frequency, TF over GST control)"
same,binding signal,FEV,"1.07 fold enrichment (6-mer frequency, TF over GST control)"
same,binding signal,ETV5,"1.07 fold enrichment (6-mer frequency, TF over GST control)"
same,binding signal,HSF1,"1.34 fold enrichment (6-mer frequency, TF over GST control)"
same,binding signal,SPIC,"1.02 fold enrichment (6-mer frequency, TF over GST control)"
same,binding signal,ELF4,"1.07 fold enrichment (6-mer frequency, TF over GST control)"
same,binding signal,ELK4,"1.1 fold enrichment (6-mer frequency, TF over GST control)"
same,binding signal,ETV2,"1.13 fold enrichment (6-mer frequency, TF over GST control)"
same,binding signal,ELF3,"1.07 fold enrichment (6-mer frequency, TF over GST control)"
same,binding signal,CRX,"1.15 fold enrichment (6-mer frequency, TF over GST control)"
same,binding signal,ETV1,"1.07 fold enrichment (6-mer frequency, TF over GST control)"
